Here are results for 40 compounds from PubChem BioAssay (Tox21).

Records with an inconclusive call do not appear. A call without a number means that no potency is given here. Values without a mark were called inactive. Calls of active or inactive are those of the source. Calls come from the whole dose curve.

The experiment can be described thus: p53 small molecule agonists, cell-based qHTS assay: qHTS cell viability counter screen (AID 1963581). Note: nearly all actives have a fitted effect of over 45% in size. To be noted: p53RE-bla HCT-116 viability, ATP luminescence, 16 h; series mostly up to 66 µM; activity change, negative = cytotoxicity: at the top concentration. An excerpt: National Center for Advancing Translational Sciences [NCATS]
Division of Preclinical Innovation [DPI]
U.S. Environmental Protection Agency [EPA]
National Institutes of Environmental Health Sciences [NIEHS]
National Toxicology Program [NTP]
U.S. Food and Drug Administration [FDA]
p53, a tumor suppressor protein, is activated following cellular insult, including DNA damage and other cellular stresses. The activation of p53 regulates cell fate by inducing DNA repair, cell cycle arrest, apoptosis, or cellular senescence. The activation of p53, therefore, is a good indicator of DNA damage and other cellular stresses. The CellSensor p53RE-bla HCT-116 cell line (Invitrogen) contains a stably integrated beta-lactamase reporter gene under control of the p53 response elements. The activation of the reporter gene under culture conditions can be detected by fluorescence intensity. This cell line was used to screen the Tox21 compound library in a 1536-well plate format and to identify agonists that activate the p53 signaling pathway. The cytotoxicity of the Tox21 compound library against the p53 RE-bla HCT-116 cell line was tested in parallel by measuring the intra cellular ATP content in the same wells.
Tox21 Assay Protocol Summary:
The p53RE-bla cells were dispensed at 4,000 cells/5 ul/well in 1536-well black wall/clear bottom plates using a Multidrop dispenser. After the assay plates were incubated at a 37 C/5% CO2 incubator for 5 hours, 23 nL of compounds dissolved in DMSO, positive controls or DMSO only was transferred to the assay plate by a pin tool. The plates were incubated at 37 C for 16 hours. After 1 uL of LiveBLAzerTM B/G FRET substrate was added using a Flying Reagent Dispenser, the plates were incubated at room temperature for 2 hours, and fluorescence intensity was measured by an Envision plate reader. For cell viability readout that measures cytotoxicity, 4 ul/well of CellTiter-Glo reagent was added into the assay plates using a Flying Reagent Dispenser. After 30 min incubation at room temperature, the luminescence intensity in the plates was measured using a ViewLux plate reader.
In general terms: In qHTS, concentration-response curves come from the screen itself.
In the case of `OCc1ccc(Cl)cc1Cl`, the Potency entry was “inactive”.

In the case of `CCCCCCCCCCCCN`, the Potency entry was “inactive”.

Consider `Cc1[nH]c(=O)c(C#N)cc1-c1ccncc1`, for which the “activity change, negative = cytotoxicity” value was 13.1% [at 30.3 µM].

`CCCCC(=O)O`: the Potency result is “inactive”.

Consider `COC(=O)c1ccc(C=O)cc1`, for which the Potency entry is “inactive”.

`C[C@]12C=CC(=O)C=C1CC[C@H]1[C@@H]3C[C@@H](O)[C@](O)(C(=O)CO)[C@@]3(C)C[C@H](O)[C@@]12F`: the “activity change, negative = cytotoxicity” value was -9.04% [at 30.3 µM].

In the case of `NNc1ccc(C(=O)O)cc1`, the Potency entry was “inactive”.

Turning to `COCN(COC)c1nc(N(COC)COC)nc(N(COC)COC)n1`, the Potency result is “inactive”.

On to `CC(O)CC(C)(C)O` (stereo not given), for which the Potency result is “inactive”.

On to `CCOc1ccc(NC(C)=O)cc1`, for which the Potency result was “inactive”.

Regarding `CC1=C(/C=C/C(C)=C/C=C/C(C)=C/C(=O)O)C(C)(C)CCC1`, the Potency result was “inactive”.

`Nc1ncn([C@@H]2O[C@H](CO)[C@@H](O)[C@H]2O)c(=O)n1`: the Potency result is “inactive”.

Regarding `CC(C)(C)NC(=O)[C@H]1CC[C@H]2[C@@H]3CC[C@H]4NC(=O)C=C[C@]4(C)[C@H]3CC[C@]12C`, the Potency entry was “inactive”.

For the compound `CCOCCOCCO`, the Potency entry is “inactive”.

On to `NS(=O)(=O)c1cc2c(cc1Cl)NC=NS2(=O)=O`, for which the “activity change, negative = cytotoxicity” value is 0%.

Consider `CC(=O)CC(c1ccccc1)c1c(O)c2ccccc2oc1=O` (stereo not given), for which the Potency entry is “inactive”.

In the case of `CN1C(=O)CC[C@H]1c1cccnc1`, the Potency entry was “inactive”.

Turning to `C[Si]1(C)O[Si](C)(C)O[Si](C)(C)O[Si](C)(C)O1`, the Potency entry was “inactive”.

With `COc1ccc(C(=O)c2ccccc2O)c(O)c1`, the Potency entry was “inactive”.

As for `CC(CCC(=O)O)(c1ccc(O)cc1)c1ccc(O)cc1`, the Potency entry was “inactive”.

As for `O=C1c2c(O)cccc2Cc2cccc(O)c21`, the Potency result was “inactive”.

For the compound `CCCCCCCCC(=O)O`, the Potency entry was “inactive”.

In the case of `O=C(O)c1[nH]n(-c2ccc(S(=O)(=O)O)cc2)c(=O)c1N=Nc1ccc(S(=O)(=O)O)cc1`, the Potency result is “inactive”.

Take `COc1ccc([C@@H]2CC(=O)c3c(O)cc(O[C@@H]4O[C@H](CO[C@@H]5O[C@@H](C)[C@H](O)[C@@H](O)[C@H]5O)[C@@H](O)[C@H](O)[C@H]4O)cc3O2)cc1OC`: the Potency entry was “inactive”.

`NCCN1CCNCC1`: the Potency result is “inactive”.

`O=C(O)c1ccc(O)cc1`: the Potency result was “inactive”.

In the case of `CCC(C)(O)CCCC(C)C` (stereo not given), the “activity change, negative = cytotoxicity” value is 8.07%.

Turning to `c1ccc2scnc2c1`, the “activity change, negative = cytotoxicity” value was -3.11%.

Take `CC(O)COc1ccccc1` (stereo not given): the Potency entry was “inactive”.

Turning to `[O-]/[N+](=N\O)c1ccccc1`, the Potency entry was “inactive”.

As to `Cc1ccc(C)c(OCCCC(C)(C)C(=O)O)c1`, the Potency result was “inactive”.

On to `CC(=O)O[C@]1(C(C)=O)CC[C@H]2[C@@H]3C[C@H](C)C4=CC(=O)CC[C@]4(C)[C@H]3CC[C@@]21C`, for which the Potency entry is “inactive”.

As for `O=[N+]([O-])C(CO)(CO)CO`, the Potency entry was “inactive”.

Consider `CCCCCCCCCCO`, for which the Potency entry was “inactive”.

As for `Cc1cn([C@H]2C[C@H](N=[N+]=[N-])[C@@H](CO)O2)c(=O)[nH]c1=O`, the Potency entry is “inactive”.

Turning to `Cc1cc(=O)oc2cc(O)ccc12`, the Potency entry is “inactive”.

As for `CC1=CCC2CC1C2(C)C` (stereo not given), the Potency entry is “inactive”.

For the compound `CC(=O)C1=C(C)[C@@H]2C[C@@]3(C1)[C@H](C)CC[C@H]3C2(C)C`, the Potency result was “inactive”.

On to `COCCCN`, for which the Potency entry was “inactive”.

As to `C/C=C/c1ccc(OC)cc1`, the Potency result is “inactive”.
